From PubChem
T cruzi growth-1: T. cruzi intracellular proliferation inhibitors, primary screen, cell-based, beta-gal Tulahuen parasites, NIH3T3 host, luminescence | inhibition, % at 8.34 µM | 77,000 tested, 5.9% active | T. cruzi beta-gal in NIH3T3, GalScreen luminescence, 90 h;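 active = mean inhibition above about 93%, with at least 55% of replicates each passing it, limit read from the data, passing the limit was not always enough; inconclusive = only one of those two conditions holds; inactive = neither condition holds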
Pf Dd2 inh: P. falciparum Dd2 growth inhibitors, primary screen, SYBR Green fluorescence, single dose replicates. AID 1159554, 2015. 72 h; hits give low values. activity change, % at 10 µM. 94,000 tested, 2.3% active; in the data active = activity change below about -80%; inconclusive = no clear call, values can overlap the other calls
C diff HTS: C. difficile growth inhibitors, primary screen, HTS. AID 1259249, 2017. growth activity, negative = inhibition, % at 16 µg/mL (by protocol). Clostridium difficile clinical isolate growth, OD600, 24 h; hits give low values. 86,000 tested, 0.25% active;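 active = mean growth activity at or below -80% and every replicate also at or below -80%; inconclusive = mean at or below -80% but some replicate above -80%; inactive = mean growth activity above -80%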;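 note: 0% = DMSO wells and -100% = levofloxacin 16 µg/mL wells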
T cruzi growth-2: T. cruzi intracellular proliferation inhibitors, confirmation, cell-based, NIH3T3 host, beta-gal parasite, luminescence, cherry-pick; shares compounds with T cruzi growth-1; 5,600 tested, 72% active; inhibition, % at 8.35 µM; T. cruzi beta-gal in NIH3T3, GalScreen luminescence, 90 h;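 active = mean replicate inhibition above about 95% and at least 55% of replicates individually reaching it, limit read from the data; inconclusive = only one of the two criteria is met; inactive = neither criterion is met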
T cruzi growth-3: inhibitors of intracellular T. cruzi replication, confirmation, NIH3T3 host cells, beta-gal parasites, cherry-pick, set 2; shares compounds with T cruzi growth-1; T. cruzi beta-gal in NIH3T3, GalScreen luminescence, 90 h; inhibition, % at 2.09 µM; 5,600 tested, 21% active; AID 651740, 2012;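 active = mean inhibition above about 95%, with at least 55% of replicates also reaching it, limit read from the data; inconclusive = meets just one of the two conditions; inactive = meets neither condition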;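 note: plate controls were neutral control median for no effect and positive control median for full effect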
NIH3T3 tox: cytotoxicity in mouse NIH/3T3 fibroblasts, confirmation, cytotoxicity control for T. cruzi proliferation inhibitor project, cell-based, cherry-pick, single point. shares compounds with T cruzi growth-1. NIH/3T3 viability, CellTiter-Glo ATP luminescence, 90 h. cytotoxicity (signal decrease), % at 8.35 µM. 5,600 tested, 14% active;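 active = mean signal decrease across replicates above about 35% based on untreated-well scatter, with enough replicates individually passing, limit read from the data; inconclusive = no rule stated though some were filed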;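 note: 0% = median of neutral control wells and 100% = median of positive control wells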
3T3 cytotox 2: NIH/3T3 fibroblast cytotoxicity, confirmation, cytotoxicity control, cell-based, cherry-pick, single point, set 2; inhibition, % at 24.9 µM; 5,600 tested, 56% active; shares compounds with T cruzi growth-1; NIH/3T3 viability, CellTiter-Glo ATP luminescence, 90 h; AID 651744, 2012;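 active = mean loss of cell viability signal at or above a set limit, and enough replicates individually reaching it; inconclusive = meets only the mean limit or only the replicate share; inactive = meets neither condition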;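 note: 0% = median of neutral control wells and 100% = median of positive control wells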
An asterisk follows results filed as active; ? = inconclusive; / = not tested or not shown; ! = a repeat was not active. The list is not random: actives were taken first. Their share in the collection is about 6.7%.

SMILES | T cruzi growth-1 | Pf Dd2 inh | C diff HTS | T cruzi growth-2 | T cruzi growth-3 | NIH3T3 tox | 3T3 cytotox 2
N#C[C@H]1[C@@H](c2ccc(C3=CCCC3)cc2)[C@@H](CO)N1S(=O)(=O)c1ccccc1 | 60.8 | -23.7 | 7.1 | / | / | / | /
C[C@H](O)C#Cc1ccc([C@H]2[C@@H](CO)N3CCCCN(C(=O)c4cccc(F)c4)C[C@H]23)cc1 | 55.6 | -18.0 | 5.1 | / | / | / | /
C[C@@H]1CN([C@@H](C)CO)C(=O)Cc2cc(NC(=O)CCN3CCOCC3)ccc2O[C@@H]1CN(C)C(=O)NC1CCCCC1 | 21.5 | 15.9 | -0.8 | / | / | / | /
COCC(=O)Nc1ccc2c(c1)C(=O)N(C)[C@@H]1CC[C@H](CC(=O)OC)O[C@H]1CO2 | 88.7 | 3.0 | -4.9 | / | / | / | /
CC(C)CC#Cc1ccc2c(c1)O[C@H](CN(C)Cc1ccc(F)cc1)[C@H](C)CN([C@H](C)CO)S2(=O)=O | 66.2 | -73.7 | 15.1 | / | / | / | /
C[C@H]1CN([C@@H](C)CO)S(=O)(=O)c2ccc(-c3ccccc3F)cc2O[C@@H]1CN(C)Cc1ccncc1 | 115.5* | -26.4 | -5.2 | 101.1* | 100.2* | 40.2* | 103.6*
C[C@@H]1CCCCO[C@@H](CN(C)S(=O)(=O)c2ccc(Cl)cc2)[C@H](C)CN([C@H](C)CO)C(=O)c2cc(NC(=O)Cc3ccccc3)ccc2O1 | 115.7* | -78.4 | 1.9 | 105.0* | 102.8* | -28.0 | 18.0
OC[C@H]1[C@H](c2ccc(C#Cc3ccccc3)cc2)[C@@H]2CN(Cc3cncnc3)CCCCN12 | 104.1* | -27.4 | 10.7 | 107.1* | 79.8 | 44.5* | 104.7*
CCS(=O)(=O)Nc1ccc2c(c1)C(=O)N(C)[C@@H]1CC[C@@H](CC(=O)OC)O[C@@H]1CO2 | -1.4 | -9.8 | -1.9 | / | / | / | /
CN1C(=O)c2cc(NC(=O)c3cccc(F)c3)ccc2OC[C@@H]2O[C@H](CC(=O)NCC3CCCCC3)CC[C@@H]21 | 117.3* | / | 2.7 | 93.7 | 33.8 | 42.5*! | 84.6*
C[C@H]1CN([C@@H](C)CO)C(=O)c2c(c3ccccc3n2C)-c2ccccc2CO[C@H]1CN(C)Cc1ccc(F)cc1 | / | -48.7 | 30.2 | / | / | / | /
COc1ccc(S(=O)(=O)Nc2cccc3c2O[C@@H](CN(C)Cc2ccc(C(=O)Nc4ccccc4N)cc2)[C@@H](C)CN([C@H](C)CO)C3=O)cc1 | / | -75.7 | 5.1 | / | / | / | /
CO[C@@H]1CN(C)C(=O)c2ccc(NS(C)(=O)=O)cc2OC[C@@H](C)N(C(=O)c2ccc3c(c2)OCO3)C[C@@H]1C | 35.8 | 1.3 | -0.1 | / | / | / | /
N#C[C@@H]1[C@@H](c2ccc(C#Cc3cccnc3)cc2)[C@@H](CO)N1C(=O)C1CCC1 | 59.8 | 2.2 | 3.5 | / | / | / | /
C[C@@H]1CN([C@H](C)CO)C(=O)c2cc(C#CCN(C)C)cnc2O[C@@H]1CN(C)C(=O)Nc1cccc(F)c1 | -16.5 | 3.3 | -3.1 | / | / | / | /
CCC(=O)N1[C@@H]2CN(C(=O)c3cccc(OC)c3)c3ccccc3[C@@H]2[C@@H]1CO | 4.5 | -10.6 | -0.3 | / | / | / | /
CS(=O)(=O)N1[C@@H](C#N)[C@@H](c2ccccc2)[C@@H]1CO | 49.1 | 25.2 | -8.6 | / | / | / | /
C[C@@H]1CN([C@H](C)CO)S(=O)(=O)c2ccc(/C=C/c3ccccc3)cc2O[C@@H]1CN(C)C(=O)c1ccncc1 | 12.9 | 8.5 | -13.7 | / | / | / | /
Cc1ccccc1-c1ccc([C@H]2[C@@H](CO)N3CCCCN(C(=O)Nc4ccc(F)cc4)C[C@H]23)cc1 | 100.8* | -35.0 | 26.1 | 97.9* | ? | 93.7* | 103.1*
O=C(c1ccccn1)N1CC[C@H]2[C@H](CO)Nc3ccc(-c4ccccc4)cc3[C@H]21 | 98.8* | -77.5 | -13.9 | ? | 91.3 | -6.6 | -4.8
C[C@@H]1CN([C@@H](C)CO)S(=O)(=O)c2ccc(C#Cc3ccccn3)cc2O[C@H]1CN(C)Cc1cccc(F)c1 | 120.3* | -38.7 | -3.4 | 96.9* | 94.2 | 18.5 | -54.4
